Some test systems named below: T-47D breast; BT-549 breast; MDA-MB-435 melanoma; SW-620 colon; MCF7 breast; HCT-116 colon; HCC-2998 colon; KM12 colon; MDA-MB-468 breast.
Assay in all cases: NCI-60 one-dose screen, 48 h (100 = growth as untreated, 0 = no growth, -100 = all killed)
Details in all cases: 10 µM

About 83,000 compounds went through this panel and 20% of them were active in at least one assay; those are over-represented in the sample as a whole.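 Cell lines were cultured in 96-well plates, exposed to a single compound concentration, and assessed for percent growth 48 hours later.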 A number with no mark means an inactive call. Active and inactive are the calls of the source. The calls were made as follows: active = growth percent below 10; inactive = the rest.

With `O=C(NO)c1ccc(-c2nc3ccc4[nH]ncc4c3c3c2CCCC3)cc1`, the growth in the assay with T-47D breast was -8.47% (active); in the assay with BT-549 breast it was -50.2% (active); in the assay on MDA-MB-435 melanoma, -78.1% (active); in the assay on SW-620 colon, 1.77% (active); with MCF7 breast, -20.8% (active); in the assay with HCT-116 colon, 2.92% (active). Also, the results for the growth in the assay on HCC-2998 colon, in the assay with KM12 colon and in the assay on MDA-MB-468 breast were -67.4% (active), -28.3% (active) and -90.3% (active), respectively.

For `Cc1cc(=O)oc2cc(OCCCCOc3ccc(/C=C/C(=O)Nc4cccc(Cl)c4)cc3)ccc12`, the growth is 24.5% in the assay with T-47D breast; 41% in the assay with BT-549 breast; 64.2% in the assay with MDA-MB-435 melanoma; 61.9% with SW-620 colon; 50.8% in the assay on MCF7 breast; 79.7% with HCT-116 colon. Moreover, the growth with HCC-2998 colon was 94.2%; with KM12 colon, 72.5%; in the assay on MDA-MB-468 breast, 3.36% (active).

Consider `COc1ccc2c(c1)N=C(C(=O)O)/C2=C/c1sc(Nc2ccc(O)cc2)nc1O`, for which the growth is 45.4% with T-47D breast; 55.4% in the assay with BT-549 breast; 8.85% (active) in the assay on MDA-MB-435 melanoma; 74.7% in the assay on SW-620 colon; 27.9% in the assay on MCF7 breast; 64.7% in the assay on HCT-116 colon. Further, the growth in the assay on HCC-2998 colon is 74.7%; with KM12 colon it was 57.9%; in the assay with MDA-MB-468 breast it was 12.3%.

`O=C(Nc1cccc(-c2cn(-c3ccc4oc(=O)ccc4c3)nn2)c1)Nc1cc(C(F)(F)F)cc(C(F)(F)F)c1`: the growth was -0.405% (active) with T-47D breast; 3.59% (active) in the assay with BT-549 breast; 49% with MDA-MB-435 melanoma; 56.6% in the assay with SW-620 colon; 17% in the assay with MCF7 breast; 29.1% in the assay with HCT-116 colon. Moreover, the growth with HCC-2998 colon was 33.1%; in the assay on KM12 colon, 33.2%; with MDA-MB-468 breast, -23.3% (active).

On to `CCOC(=O)c1sc(N/N=C(\C)c2ccc3c(c2)Nc2ccccc2S3)nc1C`, for which the growth in the assay on T-47D breast is 8.5% (active); with BT-549 breast it was 48.1%; in the assay on MDA-MB-435 melanoma it was 34.5%; in the assay with SW-620 colon, 20.3%; in the assay with MCF7 breast, -2.84% (active); in the assay on HCT-116 colon, 23.4%. Also, the values for the growth with HCC-2998 colon, in the assay with KM12 colon and with MDA-MB-468 breast were 3.51% (active), 7.04% (active) and 8.47% (active), respectively.

Turning to `Cc1ccc(-c2cc(-c3cc4ccccc4nc3Cl)[nH]c(=O)n2)cc1`, the growth in the assay with T-47D breast is 3.13% (active); in the assay on BT-549 breast, -76.8% (active); with MDA-MB-435 melanoma, 19.1%; with SW-620 colon, -46.3% (active); in the assay on MCF7 breast, 1.81% (active); in the assay with HCT-116 colon it was -72.8% (active). Also, the values for the growth in the assay with HCC-2998 colon, in the assay with KM12 colon and with MDA-MB-468 breast were -1.29% (active), -18.6% (active) and -7.37% (active), respectively.

On to `O=C(NO)c1ccc(CNC(=O)[C@H]2Cc3c([nH]c4ccccc34)[C@H](c3ccc(Cl)cc3)N2)cc1`, for which the growth in the assay on T-47D breast was -2.39% (active); in the assay with BT-549 breast it was 26.9%; with MDA-MB-435 melanoma, 4.26% (active); with SW-620 colon it was -51.6% (active); with MCF7 breast it was 3% (active); in the assay with HCT-116 colon, 1.03% (active). The growth in the assay with HCC-2998 colon was -53.2% (active); in the assay on KM12 colon, 19.6%; in the assay with MDA-MB-468 breast, -33.5% (active).

With `CCOP(=O)(OCC)O[C@H]1CC[C@]2(C)[C@H]3CC[C@@H]4[C@@H]([C@](C)(O)CCC=C(C)C)CC[C@@]4(C)[C@]3(C)CC[C@H]2C1(C)C`, the growth with T-47D breast is 9.26% (active); in the assay on BT-549 breast it was -14.5% (active); in the assay on MDA-MB-435 melanoma, 29.9%; in the assay on SW-620 colon, 14.9%; in the assay on MCF7 breast it was -0.325% (active); in the assay with HCT-116 colon, 9.92% (active). The growth with HCC-2998 colon was 36%; in the assay with KM12 colon, 21.1%; with MDA-MB-468 breast, -23.3% (active).

With `C[C@H]1[C@H](C)CC[C@]2(COC(=O)CCC(=O)NCC#CCN3CCNCC3)CC[C@]3(C)C(=CC[C@@H]4[C@@]5(C)CCCNC(C)(C)[C@@H]5CC[C@]43C)[C@H]12`, the growth in the assay with T-47D breast is 40%; with BT-549 breast, 55.4%; in the assay with MDA-MB-435 melanoma it was 32.4%; in the assay with SW-620 colon, -2.55% (active); in the assay on MCF7 breast, 1.4% (active); with HCT-116 colon it was 10.5%. The figures for the growth with HCC-2998 colon, with KM12 colon and with MDA-MB-468 breast were -41.7% (active), 32.4% and 17.9%, respectively.

As to `O=C(NO)c1ccc(CNc2nc(-c3ccccc3)c3ccccc3n2)cc1`, the growth with T-47D breast is -13.1% (active); in the assay on BT-549 breast it was 18.1%; in the assay with MDA-MB-435 melanoma, 4.16% (active); in the assay on SW-620 colon, -58.2% (active); with MCF7 breast, 7.92% (active); in the assay with HCT-116 colon it was 4% (active). Besides, the values for the growth with HCC-2998 colon, with KM12 colon and in the assay with MDA-MB-468 breast were -63.9% (active), 11.6% and -0.98% (active), respectively.

In the case of `CCCCCCCCCCCCCCCCCCCC(=O)NCCc1c[nH]c2ccc(O)cc12`, the growth was 103% in the assay with T-47D breast; 32.3% in the assay on BT-549 breast; 112% with MDA-MB-435 melanoma; 112% with SW-620 colon; 84.9% in the assay on MCF7 breast; 83.3% with HCT-116 colon. Moreover, the growth with HCC-2998 colon was 114%; in the assay on KM12 colon, 88.5%; with MDA-MB-468 breast, 128%.

For `CN(C)CCNC(=O)OCCCCOc1cc(O)c2c(=O)cc(-c3ccccc3)oc2c1`, the growth with T-47D breast was -65.8% (active); in the assay with BT-549 breast, -59.9% (active); in the assay on MDA-MB-435 melanoma it was -51% (active); in the assay with SW-620 colon, -31.7% (active); in the assay on MCF7 breast, -89.8% (active); in the assay on HCT-116 colon it was -68.9% (active). Further, the growth is -50.8% (active) with HCC-2998 colon, -49.8% (active) in the assay on KM12 colon and -81.1% (active) in the assay with MDA-MB-468 breast.

Consider `COc1ccc(Nc2nc(N)n(Cc3cccc(Br)c3)n2)cc1`, for which the growth is 13.4% with T-47D breast; -8.47% (active) with BT-549 breast; -18.2% (active) in the assay with MDA-MB-435 melanoma; 18.3% with SW-620 colon; 1.86% (active) in the assay on MCF7 breast; 12% in the assay on HCT-116 colon. Besides, the growth with HCC-2998 colon is -13.1% (active); in the assay on KM12 colon it was 1.74% (active); with MDA-MB-468 breast, -12.3% (active).

For the molecule `N#Cc1c(NC(=O)c2ccc(C(F)(F)F)cc2C(F)(F)F)sc2c1CCC(=O)C2`, the growth in the assay with T-47D breast was -22.7% (active); with BT-549 breast it was -65.3% (active); in the assay with MDA-MB-435 melanoma, -53.6% (active); in the assay on SW-620 colon it was -43.7% (active); with MCF7 breast it was -10.6% (active); in the assay with HCT-116 colon, 0.663% (active). Besides, the growth is -2.99% (active) in the assay with HCC-2998 colon, -34.2% (active) with KM12 colon and -79.9% (active) in the assay with MDA-MB-468 breast.

Source of the values: PubChem BioAssay (NCI).
